# Several values for one entry are separate records, joined by “and”; a condition that tells them apart may be missing. Equal values may be shown once. The panel holds about 83,000 compounds, 20% with a hit somewhere; the sample as a whole holds those more often.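 Compound tested at a single concentration for 48 hours in 96-well plates; a percent growth value below 10 was scored as active.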 Activity calls are given as the source filed them.
# Legend:
# Test in all cases: NCI-60 one-dose screen, 48 h (100 = growth as untreated, 0 = no growth, -100 = all killed)
# Details in all cases: 10 µM unless noted
# NCI-H23 lung = tested on: NCI-H23 lung
# NCI-H226 lung = tested on: NCI-H226 lung
# HOP-62 NSCLC = tested on: HOP-62 NSCLC
# NCI-H460 lung = tested on: NCI-H460 lung
# HOP-92 NSCLC = tested on: HOP-92 NSCLC
# NCI-H522 lung = tested on: NCI-H522 lung
# A549/ATCC NSCLC = tested on: A549/ATCC NSCLC
# 786-0 renal = tested on: 786-0 renal
# COLO 205 colon = tested on: COLO 205 colon
# DU-145 prostate = tested on: DU-145 prostate
# K-562 leukemia = tested on: K-562 leukemia
# MALME-3M melanoma = tested on: MALME-3M melanoma
# MDA-MB-231 breast = tested on: MDA-MB-231 breast
# RXF 393 renal = tested on: RXF 393 renal
# SF-268 CNS = tested on: SF-268 CNS
# SF-295 CNS = tested on: SF-295 CNS
# SF-539 CNS = tested on: SF-539 CNS
# UACC-257 melanoma = tested on: UACC-257 melanoma
# M14 melanoma = tested on: M14 melanoma
Compound,growth (NCI-H23 lung),growth (NCI-H226 lung),growth (HOP-62 NSCLC),growth (NCI-H460 lung),growth (HOP-92 NSCLC),growth (NCI-H522 lung),growth (A549/ATCC NSCLC),growth (786-0 renal),growth (COLO 205 colon),growth (DU-145 prostate),growth (K-562 leukemia),growth (MALME-3M melanoma),growth (MDA-MB-231 breast),growth (RXF 393 renal),growth (SF-268 CNS),growth (SF-295 CNS),growth (SF-539 CNS),growth (UACC-257 melanoma),growth (M14 melanoma)
Cc1nc2c(=O)[nH]c(=S)[nH]c2[nH]c1=O,108% (inactive) and 101% (inactive),100% (inactive) and 104% (inactive),108% (inactive) and 99.1% (inactive),106% (inactive) and 110% (inactive),111% (inactive),105% (inactive) and 100% (inactive),103% (inactive) and 105% (inactive),112% (inactive) and 107% (inactive),108% (inactive) and 115% (inactive),112% (inactive) and 119% (inactive),102% (inactive),108% (inactive),112% (inactive) and 102% (inactive),111% (inactive) and 125% (inactive),109% (inactive) and 104% (inactive),111% (inactive) and 94.6% (inactive),104% (inactive) and 99.1% (inactive),110% (inactive) and 97.8% (inactive),113% (inactive) and 110% (inactive)
OCCS,93.7% (inactive),98.8% (inactive),97.3% (inactive),106% (inactive),95.2% (inactive),102% (inactive),95.1% (inactive),94.2% (inactive),107% (inactive),104% (inactive),91.4% (inactive),101% (inactive),99.3% (inactive),110% (inactive),99.5% (inactive),101% (inactive),100% (inactive),90.9% (inactive),97.6% (inactive)
O=C(OCc1ccccc1)c1ccccc1,107% (inactive) and 90.2% (inactive),97.9% (inactive) and 93.9% (inactive),94.9% (inactive) and 90.5% (inactive),109% (inactive) and 108% (inactive),89.6% (inactive),111% (inactive) and 79.6% (inactive),95.3% (inactive) and 86.6% (inactive),95.1% (inactive) and 96.5% (inactive),101% (inactive),118% (inactive) and 101% (inactive),104% (inactive),109% (inactive) and 102% (inactive),88.2% (inactive) and 102% (inactive),91.4% (inactive),114% (inactive) and 99.1% (inactive),108% (inactive) and 103% (inactive),107% (inactive) and 94.9% (inactive),95.6% (inactive) and 85% (inactive),104% (inactive) and 91% (inactive)
COc1ccc(CCn2cnn3c(=O)c4ccccc4nc3c2=O)cc1OC,97.6% (inactive) and 114% (inactive),94.7% (inactive) and 97% (inactive),112% (inactive) and 104% (inactive),105% (inactive) and 118% (inactive),93.6% (inactive) and 88.7% (inactive),112% (inactive) and 97.6% (inactive),104% (inactive) and 106% (inactive),95.2% (inactive) and 108% (inactive),104% (inactive) and 117% (inactive),98.2% (inactive) and 117% (inactive),99.9% (inactive) and 102% (inactive),114% (inactive),110% (inactive) and 101% (inactive),103% (inactive) and 115% (inactive),93.8% (inactive) and 108% (inactive),111% (inactive),101% (inactive) and 97.4% (inactive),101% (inactive) and 112% (inactive),94% (inactive) and 106% (inactive)
Nc1nc(=S)c2[nH]cnc2[nH]1,17.6% (inactive) and 161% (inactive),39% (inactive) and 37.4% (inactive),16.5% (inactive) and 18% (inactive),3.77% (active) and 6.79% (active),-2.57% (active),-4.74% (active) and 7.57% (active),31.7% (inactive) and 2.46% (active),17.2% (inactive) and 9.97% (active),-27.5% (active) and 7.45% (active),21.3% (inactive) and 21% (inactive),9.77% (active) and -2.79% (active),21.6% (inactive) and 35.7% (inactive),32.9% (inactive) and 29.4% (inactive),5.3% (active) and -2.73% (active),17.8% (inactive) and 26.3% (inactive),25.6% (inactive) and 19% (inactive),7.88% (active),41.4% (inactive) and 24.2% (inactive),5.54% (active)
Cc1c(Cl)c(C)c(Cc2c(C)c(Cl)c(C)c(Cl)c2O)c(O)c1Cl,-13% (active),15.7% (inactive),–,5.16% (active),-20% (active),7.1% (active),14.4% (inactive),49% (inactive),79.4% (inactive),30.2% (inactive),20.1% (inactive),-3.69% (active),2.41% (active),4.04% (active),19.6% (inactive),0.164% (active),15.7% (inactive),-0.631% (active),22.6% (inactive)
Nc1c(S(=O)(=O)O)cc(Br)c2c1C(=O)c1ccccc1C2=O,103% (inactive),98.2% (inactive) and 99.6% (inactive),88.1% (inactive) and 111% (inactive),102% (inactive) and 106% (inactive),73.4% (inactive),83% (inactive),104% (inactive),106% (inactive) and 110% (inactive),97.5% (inactive) and 106% (inactive),106% (inactive) and 116% (inactive),101% (inactive) and 96.6% (inactive),97.6% (inactive) and 116% (inactive),115% (inactive) and 107% (inactive),111% (inactive) and 98.7% (inactive),102% (inactive) and 106% (inactive),104% (inactive) and 100% (inactive),104% (inactive) and 101% (inactive),83.3% (inactive),117% (inactive) and 110% (inactive)
CC(C)(C)OC(=O)CC1(O)CCCCC1,101% (inactive),93.7% (inactive),114% (inactive),103% (inactive),86.1% (inactive),102% (inactive),109% (inactive),101% (inactive),109% (inactive),112% (inactive),114% (inactive),117% (inactive),95.8% (inactive),108% (inactive),104% (inactive),100% (inactive),108% (inactive),109% (inactive),108% (inactive)
CCCCNC(=O)c1ccccc1C,90.4% (inactive),94.4% (inactive),91.1% (inactive),105% (inactive),96.3% (inactive),93.2% (inactive),100% (inactive),92.9% (inactive),98.3% (inactive),104% (inactive),103% (inactive),87.4% (inactive),103% (inactive),94.8% (inactive),101% (inactive),94.6% (inactive),107% (inactive),100% (inactive),90.4% (inactive)
C/C(CC(C)C)=N/NC(N)=S,88.8% (inactive),85.8% (inactive),99.4% (inactive),102% (inactive),78.2% (inactive),95.2% (inactive),83.6% (inactive),107% (inactive),102% (inactive),92.2% (inactive),56.2% (inactive),81.4% (inactive),100% (inactive),108% (inactive),88.8% (inactive),84.3% (inactive),105% (inactive),74.4% (inactive),84.4% (inactive)
COc1cc2oc3cc(=O)cc4oc(-c5ccccc5)cc(c2c2c1CCC(c1ccccc1)O2)c43 (stereo not drawn),87.8% (inactive),64.4% (inactive),91% (inactive),76.2% (inactive),81.1% (inactive),86.6% (inactive),96.2% (inactive),110% (inactive),98.5% (inactive),79.7% (inactive),42.1% (inactive),117% (inactive),75.8% (inactive),78.6% (inactive),85.1% (inactive),70.5% (inactive),78.7% (inactive),99.9% (inactive),88.2% (inactive)

# Reference: PubChem BioAssay (NCI)
